Compound activity as filed in PubChem BioAssay.
BaF3 parental = parental Ba/F3 cell viability inhibition, counter-screen for JAK2V617F inhibitor project, murine pro-B, CellTiter-Glo luminescence; hit rate 1.1% among 220,000; AID 1486, 2009; CellTiter-Glo ATP luminescence; inhibition, % at 5.6 µM;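 active = inhibition above a per-campaign cutoff, the mean inhibition of all tested compounds plus 3 SD, cut at about 27% in these data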;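 also: 0% = DMSO wells and 100% = JAK Inhibitor I control wells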
FID counter = compounds displacing fluorescent DNA intercalator, primary screen, artefact control for HCV NS3 helicase inhibitor project, biochemical, FID fluorescence | hit rate 0.17% among 290,000 | AID 1845, 2009 | DNA fluorescent intercalator displacement | inhibition, % at 7.9 µM; in the data active = inhibition above about 37%;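 also: 0% = vehicle and 100% = reference compound; higher means more ethidium bromide displaced from hairpin DNA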
Ba/F3 V617F tox = reduced viability of JAK2V617F-dependent Ba/F3 cells, primary screen, JAK2V617F inhibitor project, cell-based, Ba/F3 EpoR-JAK2V617F, luminescence; inhibition, % at 5.6 µM; ATP luminescence; hit rate 1.1% among 220,000; AID 1446, 2008;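 active = inhibition above the campaign mean plus 3 SD over all tested compounds, cut at about 24% in these data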;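 also: cytokine-independent growth of Ba/F3 cells driven by EpoR plus mutant JAK2; 0% = DMSO-treated cells and 100% = JAK inhibitor I control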
GPR7 antag = GPR7 receptor antagonists, primary screen, cell-based, fluorescence, single concentration | Neuropeptides B/W receptor type 1 (Homo sapiens), P48145 | GPR7-expressing cells, fluorescence antagonist assay | inhibition, % at 4.4 µM | hit rate 1.1% among 290,000; in the data active = inhibition above about 16%, passing the limit was not always enough;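 also: cells stimulated with the agonist NPW; 0% = agonist with vehicle and 100% = vehicle without agonist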
Target sequence (P48145 whole entry, looked up): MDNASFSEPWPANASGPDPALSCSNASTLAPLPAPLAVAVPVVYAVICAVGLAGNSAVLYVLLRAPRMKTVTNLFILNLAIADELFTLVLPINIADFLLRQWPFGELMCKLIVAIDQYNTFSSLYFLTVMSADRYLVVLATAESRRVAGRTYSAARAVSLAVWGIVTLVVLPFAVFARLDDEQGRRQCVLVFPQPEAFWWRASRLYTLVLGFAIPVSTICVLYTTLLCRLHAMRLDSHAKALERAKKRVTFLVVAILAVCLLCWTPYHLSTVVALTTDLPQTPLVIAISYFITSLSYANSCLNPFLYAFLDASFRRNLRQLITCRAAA
KLF5 inhibitor = KLF5 expression inhibitors, primary screen, DLD-1 cells, luminescence; DLD-1 KLF5 promoter-luciferase reporter; inhibition, % at 5 µM; hit rate 0.23% among 290,000; AID 1700, 2009;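 active = inhibition above a per-plate limit of that plate's mean compound inhibition plus 3 SD, cut at about 60% in these data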;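 also: 0% = DMSO wells and 100% = LY294002 at 200 µM; higher means less KLF5 promoter-driven luciferase light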
IEC-6 tox = cytotoxicity in IEC-6 intestinal epithelial cells, primary screen, cytotoxicity control for KLF5 inhibitor project, cell-based, luminescence; IEC-6 cytotoxicity, luminescence viability; inhibition, % at 5 µM; hit rate 0.78% among 290,000; AID 1825, 2009; in the data active = inhibition above about 22%;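 also: 0% = plate median of test compound wells and 100% = cytotoxic reference compound wells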
An asterisk follows results filed as active; / = no result given. A selection: hits, their analogues and other compounds. The true share with any hit is near 2.6%.

SMILES	BaF3 parental	FID counter	Ba/F3 V617F tox	GPR7 antag	KLF5 inhibitor	IEC-6 tox
Nc1ccc(O)cc1C(=O)OCC(=O)c1ccc(C2CCCCC2)cc1	30*	-12	71*	7	-9	2
COc1ccc(CCNC(=O)c2cc3c(=O)n4ccccc4nc3n(CCCN3CCOCC3)c2=N)cc1	/	48*	/	15	-25	-3
CN1/C(=C\C=N\NC(=O)c2cccnc2)C(C)(C)c2ccccc21	43*	-21	38*	-4	-6	1
Cc1cccc(CN2C(=O)/C(=C\c3ccc(C(=O)NCCN4CCOCC4)cc3)Sc3ccccc32)c1	/	-2	/	2	-27	7
COc1ccc(CCNC(=O)CSC(=O)c2ccccc2)cc1OC	5	-14	1	-12	-31	6
CC(C)(C)Nc1nc(NCc2cccnc2)nc(N2CCOCC2)n1	-3	-8	-3	-15	0	2
CCCCC[n+]1cccc2c3ccccc3ccc21	77*	19	100*	12	49	14
Cc1ccc(-n2nnnc2-c2cccc(C)c2)cc1	1	-6	-1	0	-31	-6
Cc1c(N)c(C(C)(C)C)cc(C(C)(C)C)c1[N+](=O)[O-]	5	-1	1	-18	12	-3
CN1/C(=C/c2cccc[n+]2CCO)Sc2ccccc21	/	1	/	-16	-18	3
CN(C)CCNC(=O)COc1ccc(C23CC4CC(CC(C4)C2)C3)cc1	0	38*	1	18	-41	5
N#Cc1ncc(-c2ccc3c(c2)OCCOCCOCCOCCO3)nc1C#N	9	1	-1	-1	30	-4
CSc1nsc2nc(=O)c(/C=C3\C=Nc4ccccc43)c(N)n12	56*	-2	0	-16	-55	-9
CCOC(=O)c1c(NC(=O)OC)sc(C(=O)N(CC)CC)c1C	2	-36	0	-11	-3	-2
CNC(=S)Nc1ccc([N+](=O)[O-])c(C)c1	4	23	5	-6	-44	7
Cc1ccc(-c2onc(C)c2C)cc1S(=O)(=O)N1CCOc2ccccc21	/	-28	/	9	-8	6
COc1ccccc1C1(CCNC(C)c2cccs2)CCOC(C(C)C)C1 (configuration not stated)	-3	21	-2	20*	9	1
CS(=O)(=O)c1ncc(Cl)c(C(=O)Nc2ccc(N3CCOCC3)cc2)n1	3	3	8	1	-22	-2
Cc1ccc(/C=N/NC(=O)c2ccc(C(=O)N/N=C/c3ccc(C)s3)o2)s1	0	-4	-5	-7	-5	-5
CCN1CCN(CCNC(=O)c2ccc3c(c2)N(Cc2ccc(F)cc2)C(=O)/C(=C/c2ccccc2)S3)CC1	5	31	1	29*	-29	-2
COc1ccc2sc(NC(C)=O)nc2c1	3	0	3	12	-143	-2
Cc1noc(C)c1C(=O)OCC(=O)NCCc1ccc(Cl)cc1	4	-5	0	20*	15	2
CC(=O)N1CCN(c2ccccc2NC(=O)COc2cc(C)ccc2C(C)C)CC1	6	-41	5	21*	-12	3
S=c1nc[nH]c2c1ncn2C1CCCO1 (configuration not stated)	44*	-7	63*	-4	8	78*
CC(=O)Nc1nc(-c2ccc3ccccc3c2)cs1	/	-6	/	9	-140	8
SMILES	BaF3 parental	FID counter	Ba/F3 V617F tox	GPR7 antag	KLF5 inhibitor	IEC-6 tox
COc1cc2c(cc1NC(=O)Nc1cccc(C)c1)oc1ccccc12	7	5	7	-2	-18	0
C#CC[N+](C)(C)CC#Cc1ccc(C)cc1	37*	-9	41*	2	12	-4
O=S1(=O)CCC(NC(=S)NC2CCS(=O)(=O)C2)C1 (configuration not stated)	39*	2	52*	6	-9	1
CCOC(=O)c1cc(NC(=O)CNCC(c2ccccc2)N(C)C)cc(C(=O)OCC)c1 (configuration not stated)	/	38*	/	28	-9	3
Cc1ccc(NC2=C(N3CCCCC3)C(=O)c3ccccc3C2=O)cc1	98*	-1	96*	1	17	-1
Cc1cc(NC(=O)c2cccs2)n(-c2nc3ccccc3[nH]2)n1	7	-4	-1	-12	-10	-9
CC(Cl)C(=O)NC(=O)NC12CC3CC(CC(C3)C1)C2 (configuration not stated)	2	-4	-2	5	6	0
O=C(Cn1ncc(Cl)c(Cl)c1=O)N1CCN(S(=O)(=O)c2ccc3ccccc3c2)CC1	2	-20	1	40*	-10	10
COc1ccc(O)c(/C=N/NC(=S)NCCc2ccccc2)c1	/	-16	/	-21	6	11
Cc1cc(C)n(S(=O)(=O)c2ccc3oc(=O)ccc3c2)n1	/	-1	/	-11	-13	4
CCOC(=O)CC(=O)CSc1ncc(C(=O)OCC)c(N)n1	4	-15	-2	-1	-18	-3
Cc1cccc(-c2nc(NCCCN(C)C)c3ccccc3n2)c1	/	63*	/	-4	-23	-2
CCC(C)N1CC(O)=C(c2nc3ccccc3[nH]2)C1=N (configuration not stated)	90*	0	-1	7	-35	5
Cc1cc(NC(=O)Nc2cccc([N+](=O)[O-])c2)no1	90*	0	0	3	-45	4
CCOc1ccc(OCCSc2nc3ccccc3[nH]2)cc1	6	-6	1	-4	-33	2
C1CCCCCC(NCCN2CCNCC2)CCCCC1	42*	17	80*	8	-32	9
Cc1ccc2nc3c(cc2c1)c(NC(=O)C(C)(C)C)nn3CC(C)C	/	-24	/	-12	-21	-2
CCCC(c1nnnn1C1CCCCC1)N1CCN(c2ncccn2)CC1 (configuration not stated)	1	-34	-1	-1	1	-4
CNC(=O)COc1ccc(S(=O)(=O)Nc2ccc(OC)cc2)cc1	90*	-2	1	7	-4	5
CN(CCC#N)C(=O)c1ccc(CNS(=O)(=O)c2ccc(F)cc2)cc1	7	-1	4	16*	-12	1
Cc1c(OCC(=O)NC2CC(C)(C)NC(C)(C)C2)ccc2c3c(c(=O)oc12)CCC3	/	39*	/	2	-23	10
